{"source": "PubChem BioAssay", "note": "Activity calls are given as the source filed them. The rule behind the calls is not given here.", "data": [{"tested_on": "Aerobactin synthetase IucA (Klebsiella pneumoniae hvKP1)", "test": "IucA enzyme inhibition, primary screen, biochemical, Spectrum library (AID 1346200);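 note: 100% = wells without compound and 0% = wells lacking enzyme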", "details": "malachite green pyrophosphate, A620, at 8 µM, hits give low values", "values": [{"smiles": "CC1O[C@@H](Oc2c(-c3ccc(O)c(O)c3)oc3cc(O)cc(O)c3c2=O)[C@H](O)[C@H](O)[C@H]1O", "note": "(some centres not stated)", "activity remaining": "111% (inactive)"}, {"smiles": "O=C(OOC(=O)c1ccccc1)c1ccccc1", "activity remaining": "113% (inactive)"}, {"smiles": "CC1(C)OC(=O)NC1=O", "activity remaining": "115% (inactive)"}, {"smiles": "CO[C@@]1(NC(=O)C(C(=O)O)c2ccc(O)cc2)C(=O)N2C(C(=O)O)=C(CSc3nnnn3C)CO[C@@H]21", "note": "(some centres not stated)", "activity remaining": "102% (inactive)"}, {"smiles": "Nc1nccs1", "activity remaining": "89.3% (inactive)"}, {"smiles": "CC(C)c1c(O)c(-c2cc3c(c(C(C)C)c2O)CCC2C(C)(C)CCC[C@]32C)cc2c1CCC1C(C)(C)CCC[C@]21C", "note": "(some centres not stated)", "activity remaining": "102% (inactive)"}, {"smiles": "CC(C)(S)C(N)C(=O)O", "note": "(configuration not stated)", "activity remaining": "128% (inactive)"}, {"smiles": "O=c1[nH]c2cc(Cl)c(Cl)cc2[nH]c1=O", "activity remaining": "121% (inactive)"}, {"smiles": "CCOC(=O)[C@H](CCc1ccccc1)N[C@H]1CCc2ccccc2N(CC(=O)O)C1=O", "activity remaining": "123% (inactive)"}, {"smiles": "COc1cc(O)ccc1C(C)=O", "activity remaining": "124% (inactive)"}, {"smiles": "CC(CN(C)C)CN1c2ccccc2Sc2ccccc21", "note": "(configuration not stated)", "activity remaining": "101% (inactive)"}, {"smiles": "CCCCCCCCCCCCCCC(C(=O)O)C(O)(CC(=O)OC)C(=O)O", "note": "(configuration not stated)", "activity remaining": "128% (inactive)"}, {"smiles": "O=C(NC(Cc1cc(=O)[nH]c2ccccc12)C(=O)O)c1ccc(Cl)cc1", "note": "(configuration not stated)", "activity remaining": "106% (inactive)"}, {"smiles": "CC1NC(=O)NC1=O", "note": "(configuration not stated)", "activity remaining": "97.3% (inactive)"}, {"smiles": "CS(=O)(=O)OCCCCOS(C)(=O)=O", "activity remaining": "79.2% (inactive)"}, {"smiles": "COc1c(O)cc2oc3cc(O)c(CC=C(C)C)c(O)c3c(=O)c2c1CC=C(C)C", "activity remaining": "93% (inactive)"}, {"smiles": "COc1c(C)c2c(c(O)c1C/C=C(\\C)CCC(=O)O)C(=O)OC2", "activity remaining": "98.9% (inactive)"}]}]}
